{
  "source": "PubChem BioAssay AID686979",
  "about": "(National Center for Advancing Translational Sciences (NCATS), 2013)",
  "note": "About 50,000 (12%) of roughly 420,000 compounds were called active. A call without a number means that no potency is given here. About 26% were inconclusive and are not listed. Calls follow the shape of the dose curve; as a rule, active = well fitted inhibition curve with a large enough effect; inconclusive = small, poorly fitted or top-dose-only effect; inactive = flat fitted curve, though single readings scatter. This excerpt belongs to a sample that is enriched for actives. Potency is read from the fitted curve at half-maximal effect.",
  "data": [
    {"assay": "qHTS for Inhibitors of human tyrosyl-DNA phosphodiesterase 1 (TDP1): qHTS in cells in presence of CPT; also: nearly all actives have a fitted effect of over 55% in size", "conditions": "chicken DT40 Tdp1-/-;hTDP1 cells + 20 nM CPT, ATP luminescence, 48 h; series mostly up to 46.2 µM", "summary_of_the_method": "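Chicken DT40 Tdp1-/- cells complemented with human TDP1, 400 cells/well, exposed to compounds plus 20 nM camptothecin for at least 48 h at 37 C; viability read as ATP content by CellTiter-Glo luminescence.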", "values": [
      {"compound": "O=C(CCC(=O)N1CCCC1)Nc1ccc([N+](=O)[O-])cc1", "Potency": "inactive"},
      {"compound": "CCSC1=NCCN1C(=O)c1ccc(S(=O)(=O)N(CC)CC)cc1", "Potency": "inactive"},
      {"compound": "CN(C)C(=O)c1ccc(NC(=O)c2ccccc2-c2ccccc2)cc1", "Potency": "inactive"},
      {"compound": "CCN(CC)CCN1C(=O)C(=O)/C(=C(/O)c2ccc(OC)c(OC)c2)C1c1ccccn1", "note": "(stereo not given)", "Potency": "inactive"},
      {"compound": "NC(=O)N1CCc2ccccc21", "Potency": "inactive"},
      {"compound": "CSCCC(NC(=O)COc1ccccc1)C(=O)OCCOc1ccc(F)cc1", "note": "(stereo not given)", "Potency": "inactive"},
      {"compound": "COc1ccc(C(=O)COC(=O)c2ccc([N+](=O)[O-])s2)cc1OC", "Potency": "inactive"},
      {"compound": "O=C(NCCC1=CCCCC1)C1CCN(Cc2cnn(-c3ccccc3)c2-n2cccc2)CC1", "Potency": "23.1 µM (active)"},
      {"compound": "O=C1C(c2ccccn2)=[N+]([O-])c2ccccc21", "Potency": "inactive"},
      {"compound": "Cc1ccc(C23CC4CC(CC(C(=O)NCC(=O)O)(C4)C2)C3)cc1", "Potency": "inactive"},
      {"compound": "O=C(COC(=O)c1cccs1)Nc1ccccc1Cl", "Potency": "inactive"},
      {"compound": "CC(=O)Nc1ccc(S(=O)(=O)N2CCN(CCCOc3cc(C)ccc3C)CC2)cc1", "Potency": "25.9 µM (active)"},
      {"compound": "CNc1nc(-c2ccccc2)cc(-c2ccccc2)n1", "Potency": "inactive"},
      {"compound": "CC(=O)Nc1c(-c2ccc(C)cc2)nc2ccc(Cl)cn12", "Potency": "inactive"},
      {"compound": "O=C(O)CSc1ccc(S(=O)(=O)N2CCCC2)cn1", "Potency": "inactive"},
      {"compound": "O=C(CCN1C(=O)c2ccccc2C1=O)NNC(=O)c1ccc(Cl)cc1Cl", "Potency": "inactive"},
      {"compound": "COc1ccc(C(C)=O)cc1COc1ccc(Cl)c(C)c1", "Potency": "10.3 µM (active)"},
      {"compound": "CCOC(=O)CSc1nnc(-c2ccco2)n1C", "Potency": "inactive"},
      {"compound": "O=C(NCc1ccco1)/C(=C/c1ccco1)NC(=O)c1ccccc1", "Potency": "inactive"},
      {"compound": "c1n[nH]c(NCc2ccc3c(c2)OCO3)n1", "Potency": "inactive"},
      {"compound": "C=Cn1cc[n+](CC(=O)c2ccc(OC)c(OC)c2)c1", "Potency": "inactive"},
      {"compound": "O=C(O)c1ccc([N+](=O)[O-])cc1Sc1ccsc1", "Potency": "inactive"},
      {"compound": "Cc1ccc(/C=N/NC(=O)c2sccc2OCc2ccc(F)cc2)cc1", "Potency": "16.4 µM (active)"},
      {"compound": "O=C(Nc1nnc(C2CC(=O)N(c3ccc(Cl)cc3)C2)s1)c1ccco1", "note": "(stereo not given)", "Potency": "inactive"},
      {"compound": "CCN(CC)CCN(C)C(c1ccnc2ccccc12)c1nnnn1-c1ccc2c(c1)OCCO2", "note": "(stereo not given)", "Potency": "inactive"},
      {"compound": "O=C1NC(c2ccccc2)CCC1(Cl)Cl", "note": "(stereo not given)", "Potency": "inactive"},
      {"compound": "c1ccc(C2CNCc3c2ccc2ccccc32)cc1", "note": "(stereo not given)", "Potency": "14.6 µM (active)"},
      {"compound": "COCCn1c(=O)c(-c2ccccc2)nc2cnc(N3CCOCC3)nc21", "Potency": "inactive"},
      {"compound": "O=C(O)c1ccc(CSc2nc3cccnc3n2Cc2cccc(F)c2)cc1", "Potency": "inactive"},
      {"compound": "O=C(Nc1cccc2cccnc12)c1cccc2c(Br)cccc12", "Potency": "inactive"}
    ]}
  ]
}
